Legend:
Test in all cases: PBM binding z-score (relative to random genomic background probes); higher = stronger binding; sequences stand for … in GC…GCGATTGACAGCGTAGAATGAAGG
[1] = tested on: PPARg:RXRa DBDmut IVT, anti-RXR (DBD mutation: RXRa K156A/R161A, NR concentration 270 nM, RXRa partner concentration 90 nM)
Procedure, shortened: (§1)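 Binding z-scores take random background probes as their reference. They come from custom Agilent 4×180K protein-binding microarrays incubated 1 h with ligand-free nuclear receptor dimers, with antibodies against each partner (one per run) detecting binding. Scanned fluorescence was regression-normalized.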

[2] = tested on: PPARg:RXRa IVT, anti-PPARg (NR concentration 270 nM, RXRa partner concentration 90 nM)
Procedure, shortened: as §1

[3] = tested on: PPARg DBDmut:RXRa IVT, anti-PPARg (DBD mutation: PPARg1 K132A/R137A, NR concentration 270 nM, RXRa partner concentration 90 nM)
Procedure, shortened: as §1

[4] = tested on: PPARg DBDmut IVT, anti-PPARg (DBD mutation: PPARg1 K132A/R137A, NR concentration 270 nM)
Procedure, shortened: as §1

[5] = tested on: PPARg homodimer (NR concentration 180 nM)
Procedure, shortened: as §1

[6] = tested on: PXR:RXRa (NR concentration 270 nM, RXRa partner concentration 90 nM)
Procedure, shortened: as §1

[7] = tested on: PXR homodimer (NR concentration 270 nM)
Procedure, shortened: as §1

[8] = tested on: RARa:RXR (NR concentration 270 nM, RXRa partner concentration 90 nM)
Procedure, shortened: as §1

[9] = tested on: RARa homodimer (NR concentration 270 nM)
Procedure, shortened: as §1

[10] = tested on: RARb:RXRa (NR concentration 270 nM, RXRa partner concentration 90 nM)
Procedure, shortened: as §1

Sequence	PBM binding z-score [1]	PBM binding z-score [2]	PBM binding z-score [3]	PBM binding z-score [4]	PBM binding z-score [5]	PBM binding z-score [6]	PBM binding z-score [7]	PBM binding z-score [8]	PBM binding z-score [9]	PBM binding z-score [10]
GTACCAAGTTGAATAGGTCGTTGATGAGTAGGCG	-0.264	0.17	0.192	0.767	0.638	0.225	0.216	0.609	0.578	0.926
CCAGCCAGGTGAGAAGGTAACTCAGCCTCGATTA	0.886	0.642	-1.31	-0.676	-0.199	-0.486	-0.622	-0.386	-0.592	0.364
TAGCCTAGGTCATTGGGCCAGTGTAGTACGCATC	2.97	4.15	1.07	-0.249	0.874	1.41	-0.395	2.15	-0.103	3.69
TCATATAGGTAAAAGGTGAAACTCGGTGTGGTAA	5.96	5.4	0.902	1.04	1.99	2.27	0.443	3.48	1.82	2.26
ATCTCCAGGTAACAAGTTCAGTGAAAGAGAGGAC	0.841	1.17	1.63	1.37	1.7	1.73	2.04	1.05	1.49	1.76
TATACAGGGTCAAAGCCCAGAGTACGAATGTCGA	2.27	4.44	3.06	1.86	2.91	3.69	0.241	4.55	0.678	4.28
AGAATGAGGCTAAGATCAGGGAAACAGAATACAT	0.345	0.552	0.582	0.0133	0.00249	-0.259	0.0356	-0.0952	0.229	0.158
AGAATTAGGTTAAGATCAGGGAAACAGAATACAT	6.07	5.8	2.12	1.83	1.72	0.514	0.846	0.922	1.26	1.03
GCTAGCAGGCCATTTGGGTCACTCCATGACGGGC	1.48	1.98	-0.282	-0.961	-0.247	0.113	-0.146	0.126	-0.604	1.39
TCTATTAGTTGAAGGGTAACCGACGAGTCCGTTT	2.52	0.636	0.556	0.761	1.56	1.03	0.714	1.09	1.6	0.96
TAGCCTAGGTCAGATCGGGCCAGCATACGCTATA	0.377	1.4	-0.988	-0.801	0.0554	0.945	-0.628	1.3	-0.92	3.09
TCTCGGAGGACACGATAGGTCAGAGCTCGACATC	1.4	0.606	-0.736	-0.55	0.932	0.843	-0.337	1.59	-0.7	2.66
AGAATGAGGTTACCAATGATCAGGGAAACGCTTG	3.69	3.24	1.14	0.416	0.494	1.05	-0.11	1.83	0.362	2.03
AGAATGAGGTTATACGCAGATCAGGGAAGAAAGT	2.73	2.31	1.31	0.997	0.831	1.14	0.481	1.59	0.675	1.52
TCTCGGGGGACACGAAGGTCAGAGCTTTCCAGAG	2.39	3.51	2.53	5.36	2.05	3.27	1.24	3.29	0.556	3.73
CCTATTAGTTGACCATACGGGCAACCGAAGCTCG	0.407	0.329	0.889	0.71	1.39	-0.0836	0.786	-0.218	1.26	0.631
ACTATTAGTTGACTTAGGGCAACCGCTACGACGC	-0.144	0.703	0.862	0.674	0.236	0.0683	-0.0423	0.605	0.391	0.745
CCTTACGGGTCACTGACAGGTGATAGCATTTGGA	3.73	3.99	0.64	-0.737	2.47	4.3	0.473	5.06	0.945	4.15
CCTATTAGTTGACCATGAGGGCAACCGAAGCTCG	0.64	0.77	0.542	0.384	1.98	1.48	1.48	1.37	1.39	1.52
TCTGCTAGGTCAACGATGGTCAGCTGATCTGCTA	3.61	4.29	-0.0935	1.17	0.984	1.58	-0.669	2.3	-0.39	4.03
CATACAGGGTCAGCTGGGCCAGAGTAGGGACGGC	1.23	2.66	0.246	0.292	1.52	2.22	-0.145	2.81	0.258	4.08
TCTATTAATTGAAGGGCAACCGACGAGTCCGTTT	2.49	0.956	0.163	1.02	1.56	0.915	1.96	0.829	1.43	1.45
GCTTGCGGGTCAAAGGTTATAGCATGAATAGAAT	6.08	6.75	0.506	0.0418	2.11	6.07	0.118	7.94	0.537	4.53
AGAATGAGGCTATACGTAGATCAGGGAAGAAAGT	1.49	0.333	0.633	0.637	-0.215	-0.274	-0.0563	-0.0968	-0.0794	0.153

Reference: the supplement of paper PMC6555819
